Data published in PubChem BioAssay (EPA / NIEHS).
Records with an inconclusive call do not appear. The source made the active and inactive calls. How the source made its calls, unless noted: active means hit-call score of the fitted dose curve at least 0.9, where 1 is the maximum; inactive means score below 0.9.

Columns and labels:
[1] = CCTE_Mundy_HCI_Cortical_Synap_Neur_Matur_NeuriteSpotCountPerNeuriteLength: CCTE's Synaptogenesis and Neurite Maturation Assay in rat cortical cells for Neurite Spot Count per Neurite Length, Mundy Lab (AID 2284210)
Outline: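 Rat primary cortical cultures, glia arrested with AraC at DIV 5, were dosed with media change at DIV 7 and fixed at DIV 12. Synaptophysin puncta per MAP2-labelled neurite length were quantified by high-content imaging versus DMSO.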

[2] = CCTE_Mundy_HCI_Cortical_NOG_NeuriteCount: CCTE's Neurite Outgrowth Assay in rat cortical cells for Neurite Count, Mundy Lab (AID 2284212);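 further: cells fixed about two days after chemical exposure began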
Outline: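 Neurite number per cell from high-content imaging of betaIII-tubulin immunostaining, with Hoechst nuclear counterstain.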

[3] = CCTE_Mundy_HCI_Cortical_NOG_NeuriteLength: CCTE's Neurite Outgrowth Assay in rat cortical cells for Neurite Length, Mundy Lab (AID 2284213)
Outline: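 Neurite length was read by high-content imaging of βIII-tubulin-labelled neurites in rat primary cortical cultures. Activity was fitted relative to DMSO.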

[4] = CCTE_Mundy_HCI_Cortical_Synap_Neur_Matur_NeuriteLength: CCTE's Synaptogenesis and Neurite Maturation Assay in rat cortical cells for Neurite Length, Mundy Lab (AID 2284214)
Outline: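 Rat primary cortical cultures, AraC added DIV 5, dosed DIV 7 through DIV 12 […]. Fixed, MAP2/synaptophysin immunostained with Hoechst; neurite length by high-content imaging, fitted in positive direction versus DMSO.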

[5] = CCTE_Mundy_HCI_Cortical_Synap_Neur_Matur_NeuriteSpotCountPerNeuron: CCTE's Synaptogenesis and Neurite Maturation Assay in rat cortical cells for Neurite Spot Count per Neuron Count, Mundy Lab (AID 2284215)
Outline: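 Read-out: neurite-associated synaptophysin puncta per neuron, imaged by high-content analysis after MAP2, synaptophysin and Hoechst staining. Rat primary cortical cultures, dosed DIV 7 through DIV 12; DMSO served as baseline.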

[6] = CCTE_Mundy_HCI_Cortical_Synap_Neur_Matur_SynapseCount: CCTE's Synaptogenesis and Neurite Maturation Assay in rat cortical cells for Synapse Count, Mundy Lab (AID 2284218)
Outline: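 Rat primary cortical cultures, AraC at DIV 5, chemical dosing DIV 7 to DIV 12 (288.33 h). Fixed cells stained for MAP2, synaptophysin and Hoechst; synapses per neuron counted by high-content imaging, loss of signal versus DMSO.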

[7] = CCTE_Mundy_HCI_Cortical_Synap_Neur_Matur_NeuriteCount: CCTE's Synaptogenesis and Neurite Maturation Assay in rat cortical cells for Neurite Count, Mundy Lab (AID 2284222)
Outline: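 Rat primary cortical cells; AraC added at DIV 5, chemicals dosed with media change at DIV 7 through DIV 12. MAP2/synaptophysin/Hoechst immunostaining, high-content imaging of neurite number; fitted relative to DMSO.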

[8] = CCTE_Mundy_HCI_Cortical_Synap_Neur_Matur_CellBodySpotCount: CCTE's Synaptogenesis and Neurite Maturation Assay in rat cortical cells for Cell Body Spot Count, Mundy Lab (AID 2284223)
Outline: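 Read-out: cell body-associated synaptophysin puncta per neuron, imaged after MAP2, synaptophysin and Hoechst staining. Rat cortical cells, AraC DIV 5, chemical dosing DIV 7, fixation DIV 12. Activity fitted in positive direction relative to DMSO baseline.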

[9] = CCTE_Mundy_HCI_Cortical_NOG_NeuronCount: CCTE's Neurite Outgrowth Assay in rat cortical cells for Neuron Count, Mundy Lab (AID 2284236; active means hit-call score of the fitted dose curve at least 0.9, where 1 is the maximum;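 further: neurons counted by imaging betaIII-tubulin and Hoechst stained cortical cells; cells exposed to compound for about 48 hours before fixation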)
Outline: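 Read-out: neuron number by high-content imaging of betaIII-tubulin (Alexa Fluor-488) and Hoechst-labelled rat primary cortical cells.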

[10] = CCTE_Mundy_HCI_Cortical_NOG_BPCount: CCTE's Neurite Outgrowth Assay in rat cortical cells for Branch Point Count, Mundy Lab (AID 2284237)
Outline: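 Measured 50.33 h after dosing, this morphology endpoint uses rat primary cortical cultures labelled for betaIII-tubulin. Branch points are quantified by high-content imaging, with DMSO as negative control and baseline.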

[11] = CCTE_Mundy_HCI_hNP1_Casp3_7: CCTE's Caspase-Glo 3/7 Assay in human neuroprogenitor cells for Apoptosis, Mundy Lab (AID 2284240)
Outline: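 Neuroepithelial-lineage stem cells from WA09 embryonic cells were treated with chemicals after 40–44 h of culture. Twenty-four hours later, caspase-3/7 activation was detected luminescently after a 30 min room-temperature reagent step, with DMSO as baseline.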

[12] = CCTE_Mundy_HCI_Cortical_Synap_Neur_Matur_NeuronCount: CCTE's Synaptogenesis and Neurite Maturation Assay in rat cortical cells for Neuron Count, Mundy Lab (AID 2284242; active means hit-call score of the fitted dose curve at least 0.9, where 1 is the maximum)
Outline: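 Rat primary cortical cells, AraC added at DIV 5, dosed with media change from DIV 7 to DIV 12. Fixed, Hoechst-stained and immunolabelled for MAP2 and synaptophysin; neuron number counted by high-content imaging, loss fitted versus DMSO.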

[13] = IUF_NPC2c_oligodendrocyte_migration_120hr: Leibniz Research Institute for Environmental Medicine (IUF) 120-hour Neural Progenitor Cell Migration Assay for Oligodendrocyte Migration (NPC2c) (AID 2284297);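 further: O4-positive oligodendrocyte migration distance divided by radial glia migration distance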
Outline: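 hNPC spheres (GW 16-19 cortex), PDL/laminin, DMEM/F12 3:1 + 1% N2, 37C. Dosing day 0–5, half feed day 3, DMSO ≤0.1%. Fixed 120 h; O4 ICC + Hoechst, HCI. Readout: mean oligodendrocyte distance from sphere edge / radial glia distance.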

[14] = IUF_NPC2a_radial_glia_migration_120hr: Leibniz Research Institute for Environmental Medicine (IUF) 120-hour Neural Progenitor Cell Migration Assay for Radial Glia Migration (NPC2a) (AID 2284298)
Outline: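 Hoechst-stained nuclei imaged at 120 h; algorithm maps sphere core by densest nuclei, sets migration edge at density threshold, gives radial glia migration distance (um) per well vs DMSO. hNPC spheres (0.3 mm), PDL/laminin, DMEM/F12 3:1 + 1% N2.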

[15] = IUF_NPC2a_radial_glia_migration_72hr: Leibniz Research Institute for Environmental Medicine (IUF) 72-hour Neural Progenitor Cell Migration Assay for Radial Glia Migration (NPC2a) (AID 2284299)
Outline: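 Human fetal neural progenitor spheres (0.3 mm) plated on poly-D-lysine/laminin in N2 differentiation medium and exposed from day 0 at 7 concentrations; radial glia migration distance from sphere edge measured at 72 h on brightfield images, mean of four directions, vs DMSO.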

[16] = IUF_NPC2b_neuronal_migration_120hr: Leibniz Research Institute for Environmental Medicine (IUF) 120-hour Neural Progenitor Cell Migration Assay for Neuron Migration (NPC2b) (AID 2284300)
Outline: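 hNPC spheres, PDL/laminin, DMEM:F12 3:1 + 1% N2, 37C/5% CO2; 7 concentrations + solvent control (DMSO ≤0.1%), 5 d exposure, half-feed day 3. Fix 120 h, TUBB3 ICC, HCI: mean neuron migration distance ÷ glia distance.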

[17] = IUF_NPC3_neuronal_differentiation_120hr: Leibniz Research Institute for Environmental Medicine (IUF) 120-hour Neuronal Differentiation Assay (NPC3) (AID 2284301)
Outline: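 Primary human fetal neural progenitor spheres (GW 16-19, 0.3 mm) plated on poly-D-lysine/laminin in N2 medium, exposed from day 0 for 120 h with half-medium refresh at day 3. TUBB3+ cells as percent of Hoechst nuclei in migration area; DMSO baseline.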

[18] = IUF_NPC4_neurite_length_120hr: Leibniz Research Institute for Environmental Medicine (IUF) 120-hour Neuronal Morphology Assay for Neurite Length (NPC4) (AID 2284302)
Outline: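 Human fetal cortex (GW 16-19) neural progenitor spheres, 0.3 mm, were plated on poly-D-lysine/laminin in N2 differentiation medium and exposed from day 0 for 120 h, half-feeding at day 3. Mean TUBB3+ neurite length (µm) came from skeletonized images, relative to DMSO.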

[19] = IUF_NPC5_oligodendrocyte_differentiation_120hr: Leibniz Research Institute for Environmental Medicine (IUF) 120-hour Oligodendrocyte Differentiation Assay (NPC5) (AID 2284304; active means hit-call score of the fitted dose curve at least 0.9, where 1 is the maximum;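 further: primary human fetal neural progenitor spheres plated to migrate and differentiate; share of O4-positive cells among Hoechst nuclei found by CNN image analysis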)
Outline: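 hNPC spheres, fetal cortex GW 16-19; PDL/laminin, DMEM:F12 3:1 + 1% N2, 37C/5% CO2; 7 concentrations + solvent control, 5 d exposure, half-change day 3. Readout: %O4+ of Hoechst+ nuclei in migration area, CNN classification; DMSO baseline.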

[20] = IUF_NPC2-5_cytotoxicity_72hr: Cytotoxicity Assessment at 72 hours in the Leibniz Research Institute for Environmental Medicine (IUF) Neural Progenitor Cell Migration and Differentiation Assay for Cytotoxicity (NPC2-5) (AID 2284306; active means hit-call score of the fitted dose curve at least 0.9, where 1 is the maximum;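 further: LDH release into supernatant measured by resorufin fluorescence marking membrane damage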)
Outline: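 Human fetal (GW 16-19) neural progenitor spheres, 0.3 mm, plated on poly-D-lysine/laminin in N2 differentiation medium and exposed from day 0 to 7 concentrations plus solvent control (DMSO ≤0.1%). LDH-dependent resazurin-to-resorufin fluorescence in supernatant at 72 h.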

[21] = IUF_NPC2-5_cytotoxicity_120hr: Cytotoxicity Assessment at 120 hours in the Leibniz Research Institute for Environmental Medicine (IUF) Neural Progenitor Cell Migration and Differentiation Assay (NPC2-5) (AID 2284307; active means hit-call score of the fitted dose curve at least 0.9, where 1 is the maximum)
Outline: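 hNPC spheres on PDL/laminin, N2 medium, 37C; 7 concs + solvent control, DMSO ≤0.1%; 5-day exposure, half medium changed day 3. LDH in supernatant at 120 h, resazurin→resorufin fluorescence, gain-of-signal.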

[22] = IUF_NPC2-5_cell_number_120hr: Cell Number Assessment at 120 hours in the Leibniz Research Institute for Environmental Medicine (IUF) Neural Progenitor Cell Migration and Differentiation Assay (NPC2-5) (AID 2284308);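 further: count of Hoechst-stained nuclei in migration zone around plated human neural progenitor spheres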
Outline: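 Hoechst-stained nuclei within the migration area were counted by automated high content imaging after 120 h. Single hNPC spheres differentiated on poly-D-lysine/laminin in DMEM/F12 (3:1) with 1% N2, compound present throughout, DMSO ≤0.1%.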

[23] = CCTE_Mundy_HCI_iCellGluta_NOG_NeuronCount: CCTE's Neurite Outgrowth Assay in iCellGluta cells for Neuron Count, Mundy Lab (AID 2284340; active means hit-call score of the fitted dose curve at least 0.9, where 1 is the maximum;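 further: cells fixed about 48 h after compound addition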)
Outline: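 Neuron count read by automated high-content imaging of Hoechst 33342 and betaIII-tubulin/Alexa Fluor-488 labelling in human iPSC glutamatergic neurons. Activity fitted relative to DMSO.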

Measured: outcome

CCc1ccccc1
inactive: all assays above
